Data on 26 compounds can be found in PubChem BioAssay (NCATS).

Each structure is given as a SMILES string. Several values for one entry are separate records, joined by “and”; a condition that tells them apart may be missing. Equal entries are not always repeated. Inconclusive results are not listed. Activity calls are given as the source filed them. Unless noted, calls come from the whole dose curve; as a rule, active = well fitted curve in the direction sought with a large enough effect; inconclusive = small, poorly fitted or top-dose-only effect, or another doubt; inactive = no such curve, though single readings can be large; an effect the other way counts as inactive or inconclusive.

Assay [1] in a line: P-glycoprotein substrates identified in KB-8-5-11 adenocarcinoma cell line, qHTS therapeutic library screen (AID 1346987). Note: nearly all actives have a fitted effect of over 65% in size. Note: potency is the fitted concentration of half-maximal effect. Summed up: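 Compounds are pinned in dose-response onto KB-8-5-11 cells (500 cells/well, colchicine-free medium) and left 72 h at 37 degree C. CellTiter-Glo luminescence then yields AC50 values.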
In general terms: qHTS replaces the single test concentration by a dilution series.

Assay [2] is described as follows: Natriuretic polypeptide receptor (hNpr1) antagonism - Pilot counterscreen GloSensor control cell line (AID 1347045; calls by dose curve; note: potency is the fitted concentration of half-maximal effect). The essentials:
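Control counterscreen: luciferase cGMP-biosensor HEK293 cells (no Npr1) received compound for 30 min at room temperature after GloSensor substrate loading. Luminescence was measured before and 20 min after soluble guanylyl cyclase activation by 50 uM nitroprusside.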

The target in assay [3] is Atrial natriuretic peptide receptor 1 (Homo sapiens) (UniProt P16066). In words: Natriuretic polypeptide receptor (hNpr1) antagonism - Pilot screen (AID 1347049; calls by dose curve;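 note: agonist-evoked cGMP luminescence read 20 min after hNppA addition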; note: potency is the fitted concentration of half-maximal effect). Summed up:
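cGMP-sensor HEK293/hNpr1 cells, 1500/well, plated overnight at 37C. 2% GloSensor reagent, 2 h RT. Compound (23 nL pin transfer) 30 min RT, baseline luminescence pre-read. 0.1 nM hNppA, 20 min RT, post-read.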

A short description of assay [4]: NS1 protein of Zika virus - qHTS assay to identify small molecule inhibitors in human HEK 293 cells (AID 1347053). Note: nearly all actives have a fitted effect of over 55% in size. Note: potency is the fitted concentration of half-maximal effect. Summed up: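 TR-FRET signal from two anti-ZIKV NS1 antibodies quantified NS1 in HEK 293 cells 24 h after MR766 infection at MOI = 0.5; compounds were added 1 h before virus. Uninfected cells and infected cells defined the NS1 normalization range.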
Assay [5] addresses T1, Tyrosine-protein phosphatase non-receptor type substrate 1 (Homo sapiens) + Leukocyte surface antigen CD47 (Homo sapiens) (UniProt P78324+Q08722). As to the kind of experiment: CD47-SIRPalpha protein protein interaction - LANCE assay qHTS validation (AID 1347057; active = well fitted curve in the direction sought with a large enough effect in the signal ratio, with a control signal flat, not every such curve was filed as active; the % refers to the signal ratio; note: series mostly up to about 38 µM). Summed up:
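Inhibition of soluble CD47/SIRPalpha ectodomain association by titrated compounds, measured as 665/615 nm time-resolved FRET ratio after sequential 30 min room-temperature incubations.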
A general note: TR-FRET usually uses a lanthanide donor and a delayed reading to cut background.

Assay [6] concerns the target T1, Tyrosine-protein phosphatase non-receptor type substrate 1 (Homo sapiens) + Leukocyte surface antigen CD47 (Homo sapiens). As to the kind of experiment: CD47-SIRPalpha protein protein interaction - Alpha assay qHTS validation (AID 1347059).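 Note: bead proximity luminescence from CD47 binding SIRPalpha after compound preincubation with SIRPalpha.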 Note: potency is the fitted concentration of half-maximal effect. Summed up:
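SIRPalpha-biotin 25 nM + cpd, 30 min RT, dark; add CD47-His 12.5 nM, 30 min; add Ni-NTA/SAV beads 10 ug/mL, 30 min; AlphaScreen. Buffer PBS pH 7.4 + 0.05% IGEPAL CA-630. Non-biotinylated SIRPalpha as control inhibitor.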

Assay [7] addresses Parathyroid hormone/parathyroid hormone-related peptide receptor (Homo sapiens) (UniProt Q03431). As to the kind of experiment: qHTS for PTHR1 Agonists: Optimization Screen against the NCGC LOPAC library (AID 1347079).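 Note: GloSensor cAMP luminescence in HEK-293 GP2 cells expressing human PTHR1 with IBMX.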 The essentials:
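HEK-293 GP2 cells, PTHR1 + GloSensor cAMP; 3000 cells/well, o/n. Luciferin + IBMX 0.5mM each (stock), 1 hr 37C. Cpd titration, 1 hr 37C. Lum after 15 min RT. Ctrl M-PTH(1-15) top 10uM.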

A short description of assay [8]: qHTS of pediatric cancer cell lines to identify multiple opportunities for drug repurposing: Primary screen for TC32 cells (AID 1347089). Note: nearly all actives have a fitted effect of over 60% in size. Note: potency is the fitted concentration of half-maximal effect. Summed up:
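Measured quantity: luminescence from CellTiter-Glo, reflecting metabolically active TC32 cells following 48 h of compound. Curves came straight from multi-point titrations, with 8 or 11 points in primary and 11 in confirmatory screening.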

Assay [9] in a line: qHTS of pediatric cancer cell lines to identify multiple opportunities for drug repurposing: Primary screen for DAOY cells (AID 1347090). Note: nearly all actives have a fitted effect of over 55% in size. Note: potency is the fitted concentration of half-maximal effect. Summed up: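 Viability measured as metabolically active cells via CellTiter-Glo luminescence following 48 hours of compound exposure, 11-point dilutions in confirmatory testing. 500-1,000 cells/well plated 5 hours before dosing; controls were DMSO and 2.3 µM bortezomib.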

Assay [10] deals with T1, Tyrosine-protein phosphatase non-receptor type substrate 1 (Homo sapiens) + Leukocyte surface antigen CD47 (Homo sapiens). As to the kind of experiment: CD47-SIRPalpha protein protein interaction - HTRF assay qHTS validation (AID 1347058; active = well fitted curve in the direction sought with a large enough effect in the signal ratio, not every such curve was filed as active; the % refers to the signal ratio; note: series mostly up to about 38 µM). Summed up: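 Soluble extracellular domains (6His-CD47, Avi-tag-biotinylated SIRPalpha) in PBS pH 7.4 with 0.05% IGEPAL CA-630. Compounds were preincubated 30 min at RT with CD47 and anti-His-Eu, then SIRPalpha and SAV-XL665 were added. TR-FRET 665/615 ratio.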

Chain of Parathyroid hormone/parathyroid hormone-related peptide receptor (Homo sapiens) (Q03431 whole entry, looked up): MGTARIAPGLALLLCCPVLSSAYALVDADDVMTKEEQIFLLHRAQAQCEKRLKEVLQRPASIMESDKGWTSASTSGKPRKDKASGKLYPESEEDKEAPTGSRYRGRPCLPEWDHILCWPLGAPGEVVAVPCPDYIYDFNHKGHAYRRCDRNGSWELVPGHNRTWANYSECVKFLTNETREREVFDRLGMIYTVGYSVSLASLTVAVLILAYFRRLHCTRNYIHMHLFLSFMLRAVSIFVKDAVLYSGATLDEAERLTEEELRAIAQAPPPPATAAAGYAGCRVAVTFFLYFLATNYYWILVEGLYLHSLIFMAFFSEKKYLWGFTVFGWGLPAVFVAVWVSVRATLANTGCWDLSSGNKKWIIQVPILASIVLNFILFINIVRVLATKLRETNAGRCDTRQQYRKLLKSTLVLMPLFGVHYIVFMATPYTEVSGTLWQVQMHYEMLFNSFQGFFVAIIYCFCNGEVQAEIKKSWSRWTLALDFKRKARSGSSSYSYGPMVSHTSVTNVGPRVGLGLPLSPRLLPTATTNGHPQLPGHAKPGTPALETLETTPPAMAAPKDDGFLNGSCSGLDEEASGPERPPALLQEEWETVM
T1 sequence (P78324 whole entry, looked up, the tested form may be a part): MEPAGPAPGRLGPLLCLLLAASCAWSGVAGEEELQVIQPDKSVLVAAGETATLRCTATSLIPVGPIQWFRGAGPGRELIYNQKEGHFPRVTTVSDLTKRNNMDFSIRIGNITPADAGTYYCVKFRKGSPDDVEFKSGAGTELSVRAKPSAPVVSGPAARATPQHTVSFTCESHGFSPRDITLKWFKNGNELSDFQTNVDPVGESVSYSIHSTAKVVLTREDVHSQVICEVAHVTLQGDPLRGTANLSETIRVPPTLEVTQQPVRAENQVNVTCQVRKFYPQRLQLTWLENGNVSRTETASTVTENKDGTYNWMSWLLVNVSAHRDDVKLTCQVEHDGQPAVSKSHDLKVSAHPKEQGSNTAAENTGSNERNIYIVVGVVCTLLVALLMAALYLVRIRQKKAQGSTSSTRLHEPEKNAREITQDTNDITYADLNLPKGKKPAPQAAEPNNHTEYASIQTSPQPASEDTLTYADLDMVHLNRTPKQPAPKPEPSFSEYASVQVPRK
T1 sequence (Q08722 whole entry, looked up, the tested form may be a part): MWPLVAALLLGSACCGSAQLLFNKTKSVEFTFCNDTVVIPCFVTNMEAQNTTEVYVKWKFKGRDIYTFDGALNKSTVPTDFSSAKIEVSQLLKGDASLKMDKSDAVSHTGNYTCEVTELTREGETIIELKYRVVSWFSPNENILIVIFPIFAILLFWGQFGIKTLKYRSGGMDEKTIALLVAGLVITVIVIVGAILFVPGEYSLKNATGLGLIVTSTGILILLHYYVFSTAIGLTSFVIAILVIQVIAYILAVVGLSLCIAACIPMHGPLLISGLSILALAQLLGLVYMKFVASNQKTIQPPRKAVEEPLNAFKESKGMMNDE
Chain of Atrial natriuretic peptide receptor 1 (Homo sapiens) (P16066 whole entry, looked up): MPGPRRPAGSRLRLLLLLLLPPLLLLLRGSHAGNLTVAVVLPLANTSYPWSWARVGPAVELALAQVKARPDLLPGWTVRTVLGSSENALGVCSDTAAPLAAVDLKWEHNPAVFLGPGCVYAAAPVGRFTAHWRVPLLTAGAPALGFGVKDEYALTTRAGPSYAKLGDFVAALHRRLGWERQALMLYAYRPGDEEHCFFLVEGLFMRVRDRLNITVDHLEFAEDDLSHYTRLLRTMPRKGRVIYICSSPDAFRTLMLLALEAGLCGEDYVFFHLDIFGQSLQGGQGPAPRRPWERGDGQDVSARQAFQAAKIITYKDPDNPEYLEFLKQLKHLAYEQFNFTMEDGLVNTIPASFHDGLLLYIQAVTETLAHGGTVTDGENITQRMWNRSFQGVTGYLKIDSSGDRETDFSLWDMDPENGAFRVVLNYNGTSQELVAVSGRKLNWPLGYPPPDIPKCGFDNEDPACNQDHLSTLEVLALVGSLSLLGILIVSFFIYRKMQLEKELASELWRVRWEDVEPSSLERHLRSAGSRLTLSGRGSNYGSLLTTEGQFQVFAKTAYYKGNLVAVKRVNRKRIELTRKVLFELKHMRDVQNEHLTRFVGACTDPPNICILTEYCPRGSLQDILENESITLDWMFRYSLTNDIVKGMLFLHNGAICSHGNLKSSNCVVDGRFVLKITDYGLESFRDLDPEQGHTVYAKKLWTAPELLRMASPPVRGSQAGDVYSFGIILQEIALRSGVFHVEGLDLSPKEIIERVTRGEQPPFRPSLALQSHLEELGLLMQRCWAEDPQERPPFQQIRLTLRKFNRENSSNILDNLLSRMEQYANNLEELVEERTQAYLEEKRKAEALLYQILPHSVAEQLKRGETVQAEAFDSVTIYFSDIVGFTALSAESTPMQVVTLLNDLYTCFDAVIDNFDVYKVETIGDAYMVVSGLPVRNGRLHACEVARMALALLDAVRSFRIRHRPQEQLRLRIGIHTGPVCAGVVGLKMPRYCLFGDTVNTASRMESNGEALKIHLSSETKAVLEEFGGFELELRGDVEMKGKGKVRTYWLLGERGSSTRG

Turning to `O=C1NC(=O)C(c2ccccc2[N+](=O)[O-])=C1Nc1ccc(O)c(Cl)c1`, the Potency result in assay [1], in assay [2], in [3], in assay [4], in [6] and in assay [8] was “inactive” in each case. Further, the Potency entry in assay [9] is “inactive”. Also, the outcome in [5] and in assay [7] was inactive.
`O=c1c(O)c(-c2cc(O)c(O)c(O)c2)oc2cc(O)cc(O)c12`: the Potency result in [1], in [2], in [4], in assay [6] and in assay [8] was “inactive” in each case. Moreover, the result in [5] and in assay [7] was inactive.
On to `Cc1cccc(C#Cc2ccccc2)n1`, for which the Potency result in assay [1], in assay [4], in assay [6], in [8] and in [9] was “inactive” in each case. Besides, the result in [5] and in assay [7] was inactive.
In the case of `Oc1ccc(-c2nc(-c3ccc(F)cc3)c(-c3ccncc3)[nH]2)cc1`, the Potency result in [1], in assay [2], in assay [4] and in [6] was “inactive” in each case. For the same compound, the outcome in assay [5] and in [7] was inactive. Moreover, the Potency in [9] was 23.5 µM (active).
Turning to `CCN(CC)CCOc1ccc(Nc2ncc3cc(-c4c(Cl)cccc4Cl)c(=O)n(C)c3n2)cc1`, the Potency in [1] was 166 nM (active); in assay [4], 0.166 µM (active); in assay [8] it was 6.58 µM (active); in assay [9], 0.187 µM (active). For the same compound, in [5], the outcome was inactive. For the same compound, the Potency result in assay [6] is “inactive”.
Turning to `O=C(CCc1ccc(O)cc1)c1c(O)cc(O)cc1O`, the Potency entry in assay [1], in assay [3], in assay [4], in assay [6] and in assay [8] was “inactive” each time. In addition, the outcome in [5], in assay [10] and in assay [7] was inactive. In assay [9], the Potency is 0.118 µM (active).
Take `CC(C)c1nc(CN(C)C(=O)N[C@H](C(=O)N[C@@H](Cc2ccccc2)C[C@H](O)[C@H](Cc2ccccc2)NC(=O)OCc2cncs2)C(C)C)cs1`: the Potency entry in [1], in assay [4] and in assay [8] was “inactive” throughout.
In the case of `COC(=O)C1=C(C)NC(C)=C(C(=O)OC(C)C)C1c1cccc2nonc12` (stereo unspecified), the Potency entry in assay [1], in assay [4] and in assay [8] was “inactive” each time.
In the case of `Clc1ccc2c(N3CCN(CCCN4CCN(c5ccnc6cc(Cl)ccc56)CC4)CC3)ccnc2c1`, the Potency entry in assay [1], in assay [4], in [6], in [8] and in assay [9] was “inactive” throughout. In addition, the outcome in assay [5] and in [10] was inactive.
In the case of `CC(C)c1ccc2oc3nc(N)c(C(=O)O)cc3c(=O)c2c1`, the Potency result in assay [1], in assay [4] and in assay [8] was “inactive” in each case.
Turning to `COc1cc2nc(N3CCN(C(=O)C4CCCO4)CC3)nc(N)c2cc1OC` (stereo unspecified), the Potency entry in assay [1], in assay [2], in assay [3], in assay [4], in assay [8] and in assay [9] was “inactive” in each case. Besides, the compound was classed as inactive in assay [7].
Take `COc1ccc2cc([C@H](C)C(=O)O)ccc2c1`: the Potency result in assay [1], in assay [2], in assay [3], in assay [4], in assay [6] and in [8] was “inactive” each time. For the same compound, the result in assay [5] and in assay [10] was inactive.
Turning to `O=c1oc2cc(O)ccc2s1`, the Potency entry in [1], in assay [4] and in [8] was “inactive” in each case.
As to `O=C1c2ccccc2-c2n[nH]c3cccc1c23`, the Potency in [1] was 18400 nM (active). Besides, the Potency entry in assay [2], in [4], in assay [6] and in assay [8] was “inactive” each time. Moreover, in assay [7], the compound was called inactive.
For `Cc1cc(O)c2c(c1)C(=O)c1cc(O)cc(O)c1C2=O`, the Potency entry in [1], in [4], in [6] and in assay [8] was “inactive” throughout. The Potency in [3] is 23.9 µM (active). The outcome in assay [5] and in [7] was inactive.
Consider `Nc1nc(OCc2ccccc2)c2[nH]cnc2n1`, for which the Potency result in assay [1], in [2], in assay [3], in assay [4], in assay [6] and in assay [8] was “inactive” each time. In addition, the Potency result in assay [9] was “inactive”. For the same compound, the result in assay [5], in [10] and in assay [7] was inactive.
In the case of `CN(C)C(=O)[C@H](O)[C@H](Cc1ccccc1)NC(=O)c1cc2cc(Cl)ccc2[nH]1`, the Potency result in assay [1], in assay [4] and in assay [6] was “inactive” throughout. The outcome in [5] and in assay [10] was inactive. Also, in assay [9], the Potency was 7.43 µM (active).
Turning to `NC(=NCc1ccccc1)NC(=O)c1nc(Cl)c(N)nc1N`, the Potency entry in assay [1], in assay [2], in assay [3], in [4], in assay [6] and in [8] was “inactive” in each case. In addition, the result in assay [5] and in [7] was inactive. In addition, the Potency in [9] is 18.7 µM (active).
For `OC(CN1CCN(c2cccc(Cl)c2)CC1)C(c1ccccc1)c1ccccc1` (stereo unspecified), the Potency result in [1], in assay [2], in assay [4] and in assay [8] was “inactive” throughout. Further, the compound was called inactive in assay [7].
As for `CNC[C@H](O)c1ccc(O)c(O)c1`, the Potency result in assay [1], in assay [2], in [3], in [4], in assay [6] and in assay [8] was “inactive” throughout. In addition, the Potency entry in assay [9] was “inactive”. Also, the result in assay [5], in assay [10] and in assay [7] was inactive.
In the case of `NS(=O)(=O)c1cc(C(=O)O)c(NCc2ccco2)cc1Cl`, the Potency result in assay [1], in assay [4] and in [8] was “inactive” throughout.
As to `CC(C)c1ccc2c(c1)c(SC(C)(C)C)c(CC(C)(C)C(=O)O)n2Cc1ccc(Cl)cc1`, the Potency entry in assay [1], in [3], in assay [4], in assay [6] and in [8] was “inactive” throughout. The values for the Potency in assay [2] and in [9] were 13.1 µM (active) and 23.5 µM (active), respectively. The result in [5], in assay [10] and in assay [7] was inactive.
For the compound `CCC[C@@H]1C[C@@H](C(=O)N[C@@H]([C@H]2O[C@H](SC)[C@H](O)[C@@H](O)[C@H]2O)[C@@H](C)O)N(C)C1`, the Potency result in assay [1], in assay [4] and in assay [8] was “inactive” each time.
For the compound `O=c1cc(N2CCOCC2)oc2c(-c3ccccc3)cccc12`, in assay [1], the Potency is 5.9 µM (active) and 20 µM (active). Also, the Potency result in assay [2], in [3], in assay [4] and in assay [6] was “inactive” each time. The outcome in [5], in [10] and in assay [7] was inactive.
Take `O=C(O)c1cccnc1Nc1cccc(C(F)(F)F)c1`: the Potency entry in assay [1], in [3], in assay [4], in [6] and in assay [8] was “inactive” each time. The result in assay [5], in assay [10] and in [7] was inactive.
As for `O=c1c(O)c(-c2ccc(O)cc2O)oc2cc(O)cc(O)c12`, the Potency entry in [1], in [2], in assay [3], in [4] and in [8] was “inactive” each time. In addition, the Potency in [6] was 1.85 µM (active). In addition, the compound was classed as inactive in [7].
